Out of some 39,000 compounds screened, about 1,500 (3.8%) were called active. For the sample, actives were picked, then their nearest neighbours and some compounds at random.
test system: HSkMC (human skeletal muscle cells); experiment: cytotoxicity call (relative viability < 0.9); conditions: 10 µM

SMILES	cytotoxicity call
Cc1cc(Nc2ncc(Cl)c(Nc3ccccc3S(=O)(=O)C(C)C)n2)c(OC(C)C)cc1C1CCNCC1	active
CC(C)NC(=O)N(C)C[C@H]1Oc2c(NS(=O)(=O)c3ccc(Cl)cc3)cccc2C(=O)N([C@H](C)CO)C[C@@H]1C	inactive
C[C@H](CO)N1C[C@H](C)[C@@H](CN(C)C(=O)Nc2ccc(F)cc2)Oc2ccc(NC(=O)Nc3ccc(C(F)(F)F)cc3)cc2CC1=O	inactive
C[C@H]1CN([C@@H](C)CO)C(=O)c2cc(NC(=O)C3CCCCC3)ccc2O[C@H]1CN(C)Cc1ccc(C(=O)Nc2ccccc2N)cc1	inactive
OC[C@H]1O[C@H](n2cnc3cncnc32)[C@@H](O)[C@@H]1O	active
C[C@@H]1CN([C@@H](C)CO)C(=O)c2cccc(NC(=O)Nc3ccccc3)c2O[C@@H]1CN(C)Cc1ccc(-c2ccccc2)cc1	active
COC1=CC(=O)c2ccccc2C1=O	inactive
O=C(Nc1ccc(C(F)(F)F)cc1)Nc1ccc2c(c1)[C@H]1C[C@@H](CC(=O)N3CCc4ccccc4C3)O[C@H](CO)[C@H]1O2	inactive
C[C@@H]1CCCCO[C@H](CN(C)Cc2ccc(Cl)c(Cl)c2)[C@@H](C)CN([C@H](C)CO)C(=O)c2cc(NC(=O)Nc3ccc(F)cc3)ccc2O1	inactive
C[C@@H]1CN([C@@H](C)CO)C(=O)Cc2cc(NC(=O)Nc3ccc(C(F)(F)F)cc3)ccc2O[C@H]1CN(C)S(C)(=O)=O	inactive
CC(C)[C@@H](CC[C@@H](C)[C@H]1CC[C@H]2[C@@H]3[C@H](O)C[C@H]4C[C@@H](NCCCNCCCCN)CC[C@]4(C)[C@H]3CC[C@]12C)OS(=O)(=O)O	active
C[C@@H]1CN([C@H](C)CO)C(=O)Cc2cc(NC(=O)Nc3ccc(C(F)(F)F)cc3)ccc2O[C@@H]1CN(C)Cc1ccc(Cl)c(Cl)c1	active
CC(C)CC#Cc1ccc2c(c1)O[C@H](CN(C)C(=O)c1ccncc1)[C@H](C)CN([C@@H](C)CO)S2(=O)=O	inactive
CS(=O)(=O)Nc1ccc2c(c1)[C@@H]1C[C@H](CC(=O)NCc3ccc(-c4ccccc4)cc3)O[C@H](CO)[C@@H]1O2	inactive
CCNC(=O)C[C@H]1CC[C@H](NC(=O)C2CCOCC2)[C@@H](CO)O1	inactive
Cc1ccc(S[C@]2(C(=O)NCCN3CCOCC3)CC(=O)N(Cc3ccccc3Cl)[C@@H]2c2ccc(CO)cc2I)cc1	inactive
CCNC(=O)C[C@@H]1C=C[C@H](NC(=O)C2CCOCC2)[C@@H](CO)O1	inactive
O=C(C[C@@H]1C=C[C@@H](NC(=O)c2ccc(F)cc2)[C@H](CO)O1)NCc1ccncn1	inactive
C[C@@H]1CN([C@@H](C)CO)C(=O)Cc2cc(NC(=O)Nc3ccc(C(F)(F)F)cc3)ccc2O[C@H]1CN(C)Cc1ccccc1	inactive
CN(C)S(=O)(=O)Nc1cccc(N)c1	inactive
COc1ccc(NC(=O)N(C)C[C@H]2Oc3ccc(NS(=O)(=O)c4c(C)noc4C)cc3CC(=O)N([C@H](C)CO)C[C@H]2C)cc1	inactive
Cc1ccc(S(=O)(=O)N(C)C[C@H]2Oc3ccc(NS(=O)(=O)c4ccc(F)cc4)cc3C(=O)N([C@@H](C)CO)C[C@H]2C)cc1	inactive
Cc1noc(C)c1S(=O)(=O)N(C)C[C@H]1Oc2ccc(NC(=O)Nc3ccc4c(c3)OCO4)cc2C(=O)N([C@H](C)CO)C[C@@H]1C	inactive
COc1ccc(S(=O)(=O)N(C)C[C@@H]2OCCCC[C@H](C)Oc3ccc(NC(=O)Nc4c(C)noc4C)cc3C(=O)N([C@H](C)CO)C[C@H]2C)cc1	inactive
C[C@@H]1CN([C@H](C)CO)C(=O)Cc2cc(NC(=O)Cc3ccccc3)ccc2O[C@@H]1CN(C)Cc1ccc(C(F)(F)F)cc1	inactive

SMILES	cytotoxicity call
COc1cccc(S(=O)(=O)N(C)C[C@@H]2Oc3cc(Br)ccc3S(=O)(=O)N([C@@H](C)CO)C[C@@H]2C)c1	inactive
C[C@@H]1CN([C@@H](C)CO)C(=O)c2cc(C#CC3(O)CCCC3)cnc2O[C@@H]1CN(C)C(=O)CN(C)C	inactive
C[C@H]1CN([C@@H](C)CO)C(=O)Cc2cc(NS(=O)(=O)c3cn(C)cn3)ccc2O[C@H]1CN(C)S(=O)(=O)c1ccc(Cl)cc1	inactive
COc1ccc(C#Cc2ccc([C@@H]3[C@H](CO)N4CCCCN(S(=O)(=O)c5cn(C)cn5)C[C@@H]34)cc2)cc1	inactive
Cc1ccc(S(=O)(=O)N(C)C[C@@H]2Oc3ccc(NS(=O)(=O)c4cn(C)cn4)cc3C(=O)N([C@H](C)CO)C[C@@H]2C)cc1	inactive
C[C@@H]1CN([C@@H](C)CO)C(=O)c2cccc(NS(=O)(=O)c3cn(C)cn3)c2O[C@H]1CN(C)C(=O)Nc1ccc2c(c1)OCO2	inactive
C[C@@H]1CN([C@@H](C)CO)C(=O)c2cc(NC(=O)Cn3cnnn3)ccc2O[C@@H]1CN(C)Cc1ccccc1	inactive
COc1ccc(S(=O)(=O)Nc2ccc3c(c2)CC(=O)N([C@H](C)CO)C[C@@H](C)[C@H](CN(C)Cc2ccncc2)O3)cc1	inactive
C[C@@H]1CCCCO[C@H](CN(C)CC2CC2)[C@@H](C)CN([C@H](C)CO)C(=O)c2cc(NC(=O)Nc3cccc4ccccc34)ccc2O1	inactive
C[C@@H](NC(=O)C[C@H]1C=C[C@H](NC(=O)CN2CCOCC2)[C@@H](CO)O1)c1ccccc1	inactive
CON=C1CC2(CC3CC(CC=C(C)CC(C)C=CC=C4COC5C(O)C(C)=CC(C(=O)O3)C45O)O2)OC(C(C)=CC(C)C)C1C (stereo not drawn)	active
COc1ccc(NC(=O)Nc2ccc3c(c2)C(=O)N([C@@H](C)CO)C[C@H](C)[C@@H](CN(C)S(=O)(=O)c2c(C)noc2C)OCCCC[C@@H](C)O3)cc1	inactive
C[C@@H]1O[C@@H](O[C@H]2[C@H](O[C@H]3[C@H](O)[C@@H](O[C@@H]4O[C@H](CO)[C@@H](O)[C@H](O)[C@H]4O)[C@H](O[C@H]4CC[C@]5(C)[C@H]6CC[C@]78OC[C@@]9(CCC(C)(C)C[C@@H]97)[C@H](O)C[C@@]8(C)[C@]6(C)CC[C@H]5C4(C)C)O[C@@H]3C(=O)O)O[C@H](CO)[C@H](O)[C@@H]2O)[C@H](O)[C@H](O)[C@H]1O	active
COCC#Cc1cnc2c(c1)C(=O)N([C@@H](C)CO)C[C@@H](C)[C@H](CN(C)C(=O)c1cnccn1)O2	inactive
C[C@@H]1CN([C@H](C)CO)C(=O)c2cccc(NC(=O)c3ccc(-c4nccs4)cc3)c2O[C@H]1CN(C)Cc1ccc(Cl)c(Cl)c1	inactive
COc1ccc(S(=O)(=O)Nc2ccc3c(c2)C(=O)N([C@@H](C)CO)C[C@H](C)[C@@H](CN(C)C(=O)Nc2c(C)noc2C)OCCCC[C@@H](C)O3)cc1	inactive
C[C@H](CO)N1C[C@H](C)[C@@H](CN(C)C(=O)Nc2cccc3ccccc23)OCCCC[C@H](C)Oc2ccc(NC(=O)c3ccncc3)cc2C1=O	inactive
O=C(NCCN1CCCC1)[C@H]1[C@H](CO)[C@H]2Cn3c(cccc3=O)[C@H]2N1C(=O)c1ccccc1	inactive
C=C(NC(=O)C(=C)NC(=O)c1csc(C2=N[C@H]3c4csc(n4)[C@H]4NC(=O)c5csc(n5)[C@H](C(C)(O)[C@@H](C)O)NC(=O)[C@H]5CSC(=N5)C(=CC)NC(=O)[C@H]([C@@H](C)O)NC(=O)c5csc(n5)[C@]3(CC2)NC(=O)[C@H](C)NC(=O)C(=C)NC(=O)[C@H](C)NC(=O)[C@H]([C@H](C)CC)N[C@@H]2C=Cc3c([C@H](C)O)cc(nc3[C@H]2O)C(=O)O[C@@H]4C)n1)C(N)=O (stereo partly drawn)	active
CCC1(O)C(=O)OCc2c1cc1n(c2=O)Cc2cc3c(CN(C)C)c(O)ccc3nc2-1.Cl (stereo not drawn)	inactive
C=CCN1C(=O)[C@]2(O[C@H](CCn3cc([C@H](O)c4ccccc4)nn3)[C@@H]([Si](C)(C)c3ccc(OC)cc3)[C@@H]2C)c2cc(N3C(=O)c4cccc5cccc3c45)ccc21	inactive
Cc1ccc(S(=O)(=O)N(C)C[C@@H]2Oc3ccc(NS(C)(=O)=O)cc3C(=O)N([C@@H](C)CO)C[C@@H]2C)cc1	inactive
CCCCC[C@H]1C[C@H]1C[C@H]1C[C@H]1CCCCCCCC(=O)O	inactive
Cc1ccc([C@@H]2CC(=O)N[C@@H]2C(N)=O)cc1	inactive
COc1ccc(NC(=O)N(C)C[C@@H]2Oc3ccc(NC(=O)CCCN(C)C)cc3CC(=O)N([C@H](C)CO)C[C@H]2C)cc1	inactive

SMILES	cytotoxicity call
C[C@H]1CN([C@@H](C)CO)C(=O)Cc2cc(NS(=O)(=O)c3ccc(Cl)cc3)ccc2O[C@H]1CN(C)C(=O)Nc1ccc(C(F)(F)F)cc1	inactive
Cc1c2oc3c(C)ccc(C(=O)OC(C)C4NC(=O)C(C(C)C)N(C)C(=O)CN(C)C(=O)C5CCCN5C(=O)C(C(C)C)NC4=O)c3nc-2c(C(=O)OC(C)C2NC(=O)C(C(C)C)N(C)C(=O)CN(C)C(=O)C3CCCN3C(=O)C(C(C)C)NC2=O)c(N)c1=O (stereo not drawn)	inactive
C[C@@H]1CN([C@@H](C)CO)C(=O)Cc2cc(NC(=O)Cc3cn(C)c4ccccc34)ccc2O[C@@H]1CN(C)Cc1ccc(Oc2ccccc2)cc1	inactive
C[C@@H](Oc1cc(-n2cnc3ccc(CN4CCN(C)CC4)cc32)sc1C(N)=O)c1ccccc1C(F)(F)F	active
C[C@H]1CN([C@@H](C)CO)C(=O)Cc2cc(NC(=O)Cc3cn(C)c4ccccc34)ccc2O[C@@H]1CN(C)Cc1ccc(C(F)(F)F)cc1	active
C[C@H]1CCCCO[C@H](CN(C)Cc2ccc(Cl)c(Cl)c2)[C@@H](C)CN([C@@H](C)CO)C(=O)c2cc(NC(=O)Nc3ccc4c(c3)OCO4)ccc2O1	inactive
COCCOC(=O)N1C(=O)[C@@]2(c3cc(C#CC4=CCCCC4)ccc31)[C@H](c1ccccc1OCCO)N1[C@H](c3ccccc3)[C@H](c3ccccc3)OC(=O)[C@H]1[C@@H]2C(=O)N1CCc2cc(OC)c(OC)cc2C1	inactive
Cc1noc(C)c1NC(=O)N(C)C[C@@H]1Oc2ccc(NC(=O)Cn3cnnn3)cc2CC(=O)N([C@@H](C)CO)C[C@H]1C	inactive
C[C@@H]1CN([C@H](C)CO)C(=O)Cc2cc(NC(=O)Nc3ccc(C(F)(F)F)cc3)ccc2O[C@H]1CN(C)S(=O)(=O)c1ccc(Cl)cc1	active
C[C@@H]1CN([C@@H](C)CO)C(=O)c2cccc(NC(=O)Nc3cccc4ccccc34)c2O[C@H]1CN(C)C(=O)Nc1ccccc1	active
C[C@H](CO)N1C[C@H](C)[C@@H](CN(C)C(=O)c2ccc3c(c2)OCO3)Oc2ncc(C#CCN(C)C)cc2C1=O	inactive
CC(C)NC(=O)N(C)C[C@@H]1OCCCC[C@H](C)Oc2ccc(NC(=O)Nc3ccc(C(F)(F)F)cc3)cc2C(=O)N([C@@H](C)CO)C[C@@H]1C	active
Cc1noc(C)c1S(=O)(=O)Nc1ccc2c(c1)C(=O)N([C@H](C)CO)C[C@H](C)[C@@H](CN(C)C(=O)Nc1cccc3ccccc13)OCCCC[C@H](C)O2	active
COC(=O)C=CC(=O)OC	inactive
O=C(C[C@@H]1CC[C@@H]2[C@H](COC[C@@H](O)CN2S(=O)(=O)c2cccc(Cl)c2)O1)NCc1ccncn1	inactive
CO[C@H]1O[C@H](CO)[C@@H](OC(=O)Nc2ccc3c(c2)OCO3)[C@@H]2OC(=O)[C@H](Cc3cccc(Br)c3)C/C=C/C[C@@H](Cc3cccc(Br)c3)C(=O)O[C@@H]12	inactive
C[C@H]1CN([C@@H](C)CO)C(=O)Cc2cc(NC(=O)Cc3ccccc3)ccc2O[C@@H]1CN(C)Cc1ccc(C(F)(F)F)cc1	active
C[C@@H]1CC=CC[C@H](c2ccc3c(c2)OCO3)NC(=O)[C@@H](Cc2ccccc2)N(C)C(=O)c2ccccc2O1	inactive
CC(C)C(=O)Nc1cccc(Cl)c1	inactive
C[C@@H]1CCCCO[C@@H](CN(C)S(C)(=O)=O)[C@@H](C)CN([C@@H](C)CO)C(=O)c2cc(NS(=O)(=O)c3ccccc3)ccc2O1	inactive
Cc1noc(C)c1S(=O)(=O)N(C)C[C@H]1Oc2ccc(NC(=O)Cc3cn(C)c4ccccc34)cc2CC(=O)N([C@H](C)CO)C[C@H]1C	inactive
O=C1N(Cc2ccccc2)Cc2ccccc2[C@H]2OC(c3ccc(OCCCO)cc3)=N[C@@]12CCS(=O)(=O)c1ccccc1	inactive
C[C@H](CO)N1C[C@H](C)[C@@H](CN(C)C(=O)Nc2ccc(C(F)(F)F)cc2)Oc2c(NS(C)(=O)=O)cccc2C1=O	inactive

Reference: the antibiotic and cytotoxicity screens of Wong et al. (2023)
